Peg3 promoter: reduces Peg3 promoter-driven luciferase expression in HeLa | HeLa PEG-Prom luciferase reporter, luminescence, overnight | inhibition, % at 20 µM | hit rate 1.7% among 360,000;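 active means inhibition of at least 50% at 20 µM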
Shn3 inh set2: reduces Shn3 3'UTR luciferase signal in osteoblasts; inhibition, % at 12.5 µM; Clone20 osteoblast Shn3 3'UTR firefly luciferase, 24 h; hit rate 0.52% among 360,000; AID 588674;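 active means mean inhibition of at least 75% with every replicate also reaching 75%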
CF NFkB block: blocks PAF-induced NF-kB reporter in cystic fibrosis cells. KKLEB NF-kB-GFP reporter, GFP fluorescence overnight. inhibition, % at 5 µM. hit rate 0.86% among 360,000. AID 588850;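 active means at least 50% inhibition at 5 µM, scaled per plate between neutral and stimulator controls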;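 further: PAF is a Pseudomonas aeruginosa culture filtrate used as stimulus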
HIF-2a inh: blocks HIF-2a reporter activity | inhibition, % at 18.8 µM | hit rate 0.72% among 360,000 | 786-0 RCC cells HIF-2a reporter, luciferase luminescence, overnight;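 active means inhibition of the luminescence signal of 40% or more relative to plate controls, in a single-dose primary screen at 18.75 µM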
KKLEB cytotox: reduces viability of KKLEB cystic fibrosis airway cells; KKLEB CF airway cells viability, ATPlite luminescence, overnight; active compounds read low; cells stimulated with P. aeruginosa culture filtrate; activity change (cytotoxicity), % at 5 µM; hit rate 0.36% among 360,000; AID 602141;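 active means corrected activity change at or below -50% at 5 µM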
TRPM1 prom inh: inhibitors of MITF-driven TRPM1 promoter in melanoma cells; SK-MEL-5 TRPM1 promoter luciferase, 24 h; inhibition, % at 12.5 µM; hit rate 0.83% among 330,000;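 active means mean inhibition across replicates of 60% or more, whatever share of single replicates reaches that level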
Hits are given with their value. Hits are enriched below; roughly 2.7% of the tested compounds scored in any of these assays.

What do the screens show for `CN(C)CCN1C(=O)c2cccc3cc([N+](=O)[O-])cc(c23)C1=O`?
Peg3 promoter: 97.2; Shn3 inh set2: 96.9; CF NFkB block: inactive; HIF-2a inh: 46.2; KKLEB cytotox: inactive; TRPM1 prom inh: 84.4

What do the screens show for `CC1=CN2C(=NC(=O)CC2(C)C(=O)N(CC(=O)NC2CCCC2)Cc2ccc(Cl)cc2)C=C1` (configuration not stated)?
Peg3 promoter: inactive; Shn3 inh set2: inactive; CF NFkB block: inactive; HIF-2a inh: inactive; KKLEB cytotox: inactive; TRPM1 prom inh: inactive

How did CCOC(=O)c1ccccc1NC(=O)CSC(C)C(=O)Nc1cc(C)on1 (configuration not stated) do in these assays?
Peg3 promoter: inactive; Shn3 inh set2: inactive; CF NFkB block: inactive; HIF-2a inh: inactive; KKLEB cytotox: inactive; TRPM1 prom inh: inactive

How did CC(C)Nc1nnc(SCC(=O)Nc2ccc3c(c2)C(=O)c2ccccc2C3=O)s1 do in these assays?
Peg3 promoter: 87; Shn3 inh set2: inactive; CF NFkB block: inactive; HIF-2a inh: inactive; KKLEB cytotox: inactive; TRPM1 prom inh: inactive

Results for Cc1ccc2nc(Cl)c3cc(C(=O)N(CCN(C)C)Cc4ccco4)sc3c2c1 ?
Peg3 promoter: 93; Shn3 inh set2: inactive; CF NFkB block: inactive; HIF-2a inh: inactive; KKLEB cytotox: inactive; TRPM1 prom inh: inactive

How did COc1ccc(N(CC(=O)NCCc2cccc(C)c2)S(=O)(=O)c2c(C)noc2C)cc1 do in these assays?
Peg3 promoter: inactive; Shn3 inh set2: inactive; CF NFkB block: inactive; HIF-2a inh: inactive; KKLEB cytotox: inactive; TRPM1 prom inh: inactive

What do the screens show for `O=C(Nc1cccc(S(=O)(=O)N2CCCCC2)c1)c1cc2ccccc2o1`?
Peg3 promoter: inactive; Shn3 inh set2: inactive; CF NFkB block: inactive; HIF-2a inh: inactive; KKLEB cytotox: inactive; TRPM1 prom inh: inactive

How did O=C(/C=C/Sc1ccc(C(F)(F)F)cn1)c1ccccc1 do in these assays?
Peg3 promoter: 96; Shn3 inh set2: inactive; CF NFkB block: inactive; HIF-2a inh: inactive; KKLEB cytotox: inactive; TRPM1 prom inh: inactive

Results for Cn1nc(C(C)(C)C)cc1C(=O)N1CCCCC1c1cc(C(=O)Nc2cccc3c2CCCC3)no1 (configuration not stated) ?
Peg3 promoter: inactive; Shn3 inh set2: 80.9; CF NFkB block: inactive; HIF-2a inh: inactive; KKLEB cytotox: inactive

What do the screens show for `COc1ccc(CN(C)C[C@@H]2OCCCC[C@H](C)Oc3ccc(NC(=O)Nc4ccc(F)cc4)cc3C(=O)N([C@H](C)CO)C[C@H]2C)cc1`?
Peg3 promoter: 74.3; Shn3 inh set2: inactive; CF NFkB block: inactive; HIF-2a inh: inactive; KKLEB cytotox: inactive

How did COc1ccccc1N(Cc1ccccc1)S(=O)(=O)c1cccc(C(=O)NC2CC(C)(C)NC(C)(C)C2)c1 do in these assays?
Peg3 promoter: 87; Shn3 inh set2: inactive; CF NFkB block: inactive; HIF-2a inh: inactive; KKLEB cytotox: inactive; TRPM1 prom inh: inactive

What do the screens show for `COc1cc([C@@H]2C[C@H]3CN(c4ccccc4)C(=O)[C@]34CCCN24)cc(OC)c1OC`?
Peg3 promoter: 87; Shn3 inh set2: inactive; CF NFkB block: inactive; HIF-2a inh: inactive; KKLEB cytotox: inactive; TRPM1 prom inh: inactive

What do the screens show for `CCc1nc2ccc(C(=O)NCc3ccc(OC)cc3)cn2c1N(CC)CCN(C)C`?
Peg3 promoter: inactive; Shn3 inh set2: inactive; CF NFkB block: inactive; HIF-2a inh: inactive; KKLEB cytotox: inactive

How did COc1ccc(CCNC(=O)c2ccc(OCc3c(C)noc3C)c(OC)c2)cc1 do in these assays?
Peg3 promoter: inactive; Shn3 inh set2: inactive; CF NFkB block: inactive; HIF-2a inh: inactive; KKLEB cytotox: inactive; TRPM1 prom inh: inactive

What do the screens show for `Cc1ccc(NC(=O)CSc2nnnn2C)cc1S(=O)(=O)N1CCCCC1`?
Peg3 promoter: inactive; Shn3 inh set2: inactive; CF NFkB block: inactive; HIF-2a inh: inactive; KKLEB cytotox: inactive

Results for CC(C)CN(C(=O)COC(=O)C1=COCCO1)c1c(N)n(Cc2ccccc2)c(=O)[nH]c1=O ?
Peg3 promoter: inactive; Shn3 inh set2: inactive; CF NFkB block: inactive; HIF-2a inh: inactive; KKLEB cytotox: inactive; TRPM1 prom inh: inactive

Results for CC(=O)Nc1cccc(-c2ccnc3c2CC(C(=O)Nc2cccc(Oc4ccccc4)c2)O3)c1 (configuration not stated) ?
Peg3 promoter: 51; Shn3 inh set2: inactive; CF NFkB block: inactive; HIF-2a inh: inactive; KKLEB cytotox: inactive

What do the screens show for `COc1ccc(-n2ncc3c(N4CCN(c5cccc(C)c5C)CC4)ncnc32)cc1`?
Peg3 promoter: 68; Shn3 inh set2: inactive; CF NFkB block: inactive; HIF-2a inh: inactive; KKLEB cytotox: inactive

How did CC(NC(=O)c1ccc(C(=O)c2ccccc2)cc1)c1ccc(S(N)(=O)=O)cc1 (configuration not stated) do in these assays?
Peg3 promoter: inactive; Shn3 inh set2: inactive; CF NFkB block: inactive; HIF-2a inh: inactive; KKLEB cytotox: inactive; TRPM1 prom inh: inactive

Bioassay records: PubChem BioAssay, several laboratories
